40 molecules from PubChem BioAssay (NCATS) can be followed below.

Records with an inconclusive call do not appear. Active and inactive are the calls of the source. Calls come from the whole dose curve; as a rule, active = well fitted cell-killing curve with a large enough effect; inconclusive = small, poorly fitted or top-dose-only effect, or effect the other way; inactive = no such curve, though single readings can be large or run the other way.
Potency is the fitted concentration of half-maximal effect.

A short description of this assay: Quantitative High-Throughput drug screen in 47 multiple myeloma cell lines against the NCATS MIPE library collection: XG6_PLB cell viability assay (AID 1919865). Note: nearly all actives have a fitted effect of over 40% in size. To be noted: XG6 myeloma viability, CellTiter-Glo ATP luminescence, 48 h; series mostly up to 45.8 µM. An excerpt:
PI: Beverly A. Mock Ph.D.
Laboratory of Cancer Biology and Genetics,
Center for Cancer Research, National Cancer Institute,
National Institute of Health, Bethesda, Maryland
Drug resistance and disease progression are common in multiple myeloma (MM) patients, underscoring the need for new therapeutic combinations. […] We hypothesized that effective combinations would reduce MYC expression and enhance p16 activity. […] These preclinical data identify potentially useful drug combinations for evaluation in drug-resistant MM and reveal potential mechanisms of combined drug sensitivity.
Described herein is the primary MIPE qHTS used to cherrypick compounds. Validated compounds were then further tested for potential synergistic activiy.
[1] Peat TJ, Gaikwad SM, Dubois W, Gyabaah-Kessie N, Zhang S, Gorjifard S, Phyo Z, Andres M, Hughitt VK, Simpson RM, Miller MA, Girvin AT, Taylor A, Williams D, D'Antonio N, Zhang Y, Rajagopalan A, Flietner E, Wilson K, Zhang X, Shinn P, Klumpp-Thomas C, McKnight C, Itkin Z, Chen L, Kazandijian D, Zhang J, Michalowski AM, Simmons JK, Keats J, Thomas CJ, Mock BA. Drug combinations identified by high-throughput screening promote cell cycle transition and upregulate Smad pathways in myeloma. Cancer Lett. 2023 Aug 1;568:216284. doi: 10.1016/j.canlet.2023.216284. Epub 2023 Jun 24. PMID: 37356470; PMCID: PMC10408729.
SEQUENCE No. (e.g., 1, 2, 3, etc.); […] (e.g., Cells, Incubation, Reagent, etc.); VALUE and DESCRIPTION.
1; Cells; 5 uL; white, solid bottom 1536-well Greiner assay plate.
2; Compounds; 23 nL; Kalypsis pin tool (Wako USA) equipped with a 1536-well pin head to transfer to the assay plates.
3; Incubation; 48 hours; 37C incubation.
4; Reagent;5uL; CellTiter Glo (Promega).
5; Detector; 425V; Luminescence; Viewlux PerkinElmer.
NOTES (numbers refer to Sequence numbers above)
1. The cell-based screening methods employed in this study were like those previously published. Briefly, the corresponding myeloma cell lines were screened in 1,536-well plates with 500 cells, 5-uL per well for inhibition of cell viability (assessed by measuring ATP levels with CellTiterGlo).
2. NCATS MIPE 4.0 library of approved and investigational drugs were added using the Kalypsis pin tool. Wells treated with DMSO only for 100% viability and media only for 0% viability were used as controls.
3. The assay plates were covered and incubated for 48 hours in a 37C, 5% CO2 incubator with controlled humidity.
4. After 48 hours, CellTilter-GloTM luminescent substrate mix (Promega) reagent was added to the assay plate and plates we incubated for 5 min at room temperature.
5. Signal was measured as median relative luminescence units on a ViewLux (PerkinElmer) multiplate reader.
[1] Heske CM, Davis MI, Baumgart JT, Wilson K, Gormally MV, Chen L, Zhang X, Ceribelli M, Duveau DY, Guha R, Ferrer M, Arnaldez FI, Ji J, Tran HL, Zhang Y, Mendoza A, Helman LJ, Thomas CJ. Matrix Screen Identifies Synergistic Combination of PARP Inhibitors and Nicotinamide Phosphoribosyltransferase (NAMPT) Inhibitors in Ewing Sarcoma. Clin Cancer Res. 2017 Dec 1;23(23):7301-7311. doi: 10.1158/1078-0432.CCR-17-1121. Epub 2017 Sep 12. PMID: 28899971; PMCID: PMC6636827.
On the technique in general: Cellular ATP, detected with luciferase, serves as a proxy for viable cell number.
Regarding `Cn1cc(-c2ccncc2)c(-c2ccc(OCc3ccc4ccccc4n3)cc2)n1`, the Potency was 5900 nM (active). As to `Cn1c(CNc2ccc(C(=N)N)cc2)nc2cc(C(=O)N(CCC(=O)O)c3ccccn3)ccc21`, the Potency result is “inactive”. For `COc1ccc(C=Cc2cc(OC)c(OC)c(OC)c2)cc1O` the value was “inactive”; for `Nc1ccn([C@@H]2O[C@H](CO)[C@H](O)C2(F)F)c(=O)n1`, 74.3 nM (active). For `COc1cc(C(=O)N2CCC(N3CCN(C)CC3)CC2)ccc1Nc1ncc2c(n1)N(C)c1ccccc1C(=O)N2C` the value was 5260 nM (active). For `COc1cc(C(=O)NS(=O)(=O)c2ccccc2C)ccc1Cc1cn(C)c2ccc(NC(=O)OC3CCCC3)cc12` the value was 14800 nM (active); for `CCN(CC)CCCCNc1ncc2cc(-c3cc(OC)cc(OC)c3)c(NC(=O)NC(C)(C)C)nc2n1`, 5900 nM (active). As to `C1=CCOCc2cc(ccc2OCCN2CCCC2)Nc2nccc(n2)-c2cccc(c2)OCC1`, the Potency is 1870 nM (active). Regarding `COC(=O)C1=C(C)NC(C)=C(C(=O)OCCN2CCN(C(c3ccccc3)c3ccccc3)CC2)C1c1cccc([N+](=O)[O-])c1` (stereo not given), the Potency was 2640 nM (active).

On to `O=C(Nc1cc(C(F)(F)F)cc(C(F)(F)F)c1)c1cc(Cl)ccc1O`, for which the Potency is 935 nM (active). Turning to `C[C@@]12O[C@@H](C[C@]1(O)CO)n1c3ccccc3c3c4c(c5c6ccccc6n2c5c31)CNC4=O`, the Potency is 209 nM (active).

For `C=CC(=O)Nc1cccc(Oc2nc(Nc3ccc(N4CCN(C)CC4)cc3)ncc2Cl)c1`, the Potency was 1180 nM (active).

In the case of `CC(=O)c1c(C)c2cnc(Nc3ccc(N4CCNCC4)cn3)nc2n(C2CCCC2)c1=O`, the Potency is 14800 nM (active).

For the molecule `CC1(C)OC2=C(C(=O)c3ccccc3C2=O)[C@H](NCc2ccccc2)[C@H]1O`, the Potency is 935 nM (active). For `CC1COC2(CCN(c3nc(=O)c4cc(C(F)(F)F)cc([N+](=O)[O-])c4s3)CC2)O1` (stereo not given) the value was “inactive”; for `COc1ccc(F)c(F)c1C(=O)c1cnc(NC2CCN(S(C)(=O)=O)CC2)nc1N`, 1050 nM (active); for `COc1cc(C)c(Sc2cnc(NC(=O)c3ccc(CNC(C)C(C)C)cc3)s2)cc1C(=O)N1CCN(C(C)=O)CC1` (stereo not given), 16600 nM (active). With `OCc1ccc(-c2ccc(-c3ccc(CO)s3)o2)s1` the figure was 16600 nM (active). With `Cc1[nH]nc2ccc(-c3cncc(OC[C@@H](N)Cc4ccccc4)c3)cc12`, the Potency is 935 nM (active). For `COc1cc2c(NC3CCN(C(C)C)CC3)nc(C3CCCCC3)nc2cc1OCCCN1CCCC1` the value was 2640 nM (active); for `Cc1cn2cc(C(=O)N(C)CCO)cc(N[C@@H]3CCOc4cccc(C)c43)c2n1`, “inactive”. Regarding `Cc1cc(C(=O)N2CCN(c3cccc(Cl)c3)CC2)n(-c2ccccc2)n1`, the Potency was 118 nM (active).

As to `Cc1cnc(-c2cnc(NCCNc3ccc(C#N)cn3)nc2-c2ccc(Cl)cc2Cl)[nH]1`, the Potency is 6620 nM (active). As for `COCCn1c2c([n+](Cc3cnccn3)c1C)C(=O)c1ccccc1C2=O`, the Potency was 20.9 nM (active). As to `Nc1cccc(-c2cc3c(Oc4cccc(O)c4)ncnc3[nH]2)c1`, the Potency was 2090 nM (active).

As for `O=C(O)c1ccc2c(c1)nc(Nc1cccc(Cl)c1)c1ccncc12`, the Potency is 3720 nM (active). Take `COC(=O)c1ccc2c(C(=Nc3ccc(N(C)C(=O)CN4CCN(C)CC4)cc3)c3ccccc3)c(O)[nH]c2c1`: the Potency is 46.9 nM (active).

`COc1ccc(-n2nc(C(N)=O)c3c2C(=O)N(c2ccc(N4CCCCC4=O)cc2)CC3)cc1`: the Potency entry is “inactive”. With `Nc1ncnc2c1c(-c1cccc(OCc3ccccc3)c1)cn2C1CC(CN2CCCC2)C1` (stereo not given) the figure was 5260 nM (active); with `Cc1cc(Nc2ncnc3ccc(-c4ccc(CNCCS(C)(=O)=O)o4)cc23)ccc1Oc1ccn2ncnc2c1`, 1660 nM (active).

`CCN(CC)CCNC(=O)c1ccc2nc(-c3ccccc3)c(-c3ccc(CN4CCC(n5c(=O)[nH]c6ccccc65)CC4)cc3)nc2c1`: the Potency is 296 nM (active).

With `COc1cc2c(Oc3ccc(-c4cnc(Nc5ccc(F)cc5)n(C)c4=O)cc3F)ccnc2cc1OCCCN1CCOCC1`, the Potency was 3320 nM (active). With `CC(C)CC(=O)Nc1n[nH]c2c1CN(C(=O)C1CCN(C)CC1)C2(C)C` the figure was 935 nM (active). For `CCCCc1nc2cc(C=CC(=O)NO)ccc2n1CCN(CC)CC`, the Potency is 4690 nM (active). With `O=c1[nH]nc(Sc2ncc([N+](=O)[O-])s2)n1-c1ccc2c(c1)OCCO2`, the Potency is 2090 nM (active). With `COc1cc(C(C)C)c2c(c1)S(=O)(=O)N(COc1cc(=O)n3cccc(OCCN4CCCCC4)c3n1)C2=O` the figure was 833 nM (active). As for `COc1cc(OC2CCN(C)CC2)ccc1Nc1ncc2c(n1)n(C1CCCC1)c(=O)n2C`, the Potency is 4690 nM (active).

As for `CN(C)Cc1c(C(=O)NCCOc2ccc(C(=O)NO)cc2)oc2ccccc12`, the Potency was 2960 nM (active). Turning to `Cc1cc(Nc2cc(N3CCN(C)CC3)nc(C=Cc3ccccc3)n2)n[nH]1`, the Potency is 9590 nM (active).

Consider `Nc1nc(Nc2ccc(S(N)(=O)=O)cc2)nn1C(=O)c1c(F)cccc1F`, for which the Potency was 2350 nM (active).
